Results on one compound are retold here after PubChem BioAssay AID504415 (Broad Institute, 2011).

Entries with a potency or affinity are not part of this list. Inconclusive results are not listed. Activity calls are given as the source filed them.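 Rule for the calls: active = compound lowering the signal whose fitted half-maximal concentration is at most ten times its top tested dose; inconclusive = flat curve with 30 to 70% loss, or poor fit; inactive = the rest.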

A short description of the assay: viability loss in Mcl1-dependent HMC-1-8 cells, dose response, selectivity assay for A1 inhibitor project, cell-based, luminescence, dry powder (AID 504415).

For `C/C1=C/C(=O)O[C@@H]2C[C@@H](CC[C@H](C)/C=C\CC1)O[C@@](O)(C1CSC(=O)N1)C2` (stereo partly specified), the result was inactive.
